Results on six compounds are retold here after paper PMC11062922 (Nature Chemical Biology, 2023).

The structures appear in SMILES notation. Where two headings read alike, the source gives them in different places.

Design in all cases: species or system human, MV4-11 + K-562 + COLO205 + SK-N-BE2 + OVCAR-8
One assay concerns ADRBK1. The conditions noted are these: read-out: apparent Kd, n = 1.
The next assay relates to AKT1. The conditions noted are these: read-out: apparent Kd; compound concentrations: 100 nM and 1000 nM (sheet 'Samples'), CATDS: 9.2646573747736397E-2; n = 1.
Another assay has as its system AKT2. The settings on record: read-out: apparent Kd, n = 1.
In a further assay the test system is AKT3. The conditions noted are these: read-out: apparent Kd, n = 1.
For a further assay, the system named is MAP2K1. The conditions noted are these: read-out: apparent Kd; compound concentrations: 100 nM and 1000 nM (sheet 'Samples'), CATDS: 9.2730141301733807E-2; n = 1.
A further assay deals with MAP2K2. The settings on record: read-out: apparent Kd; compound concentrations: 100 nM and 1000 nM (sheet 'Samples'), CATDS: 9.7397505320664393E-2; n = 1.
The test system of another assay is MAP4K3. The settings on record: read-out: apparent Kd; compound concentrations: 100 nM and 1000 nM (sheet 'Samples'), CATDS: 0.10467989294056; n = 1.
The next assay relates to NQO1. The conditions noted are these: read-out: apparent Kd, n = 1.
The subject of another assay is RIOK2. The conditions noted are these: read-out: apparent Kd, n = 1.
The next assay concerns TP53RK. The conditions noted are these: read-out: apparent Kd; compound concentrations: 100 nM and 1000 nM (sheet 'Samples'), CATDS: 8.4192999566122695E-2; n = 1.
A further assay relates to CDK4. The conditions noted are these: read-out: apparent Kd; compound concentrations: 100 nM and 1000 nM (sheet 'Samples'), CATDS: 0.36803542167658398; n = 1.
Another assay has as its system CDK6. The conditions noted are these: read-out: apparent Kd, n = 1.
A further assay concerns PIP4K2C. The conditions noted are these: read-out: apparent Kd; compound concentrations:100 nM and 1000 nM (sheet 'Samples'); n = 1.
The subject of the next assay is PKN2. The conditions noted are these: read-out: apparent Kd; compound concentrations:100 nM and 1000 nM (sheet 'Samples'); n = 1.
The subject of a further assay is PRKCI. The conditions noted are these: read-out: apparent Kd; compound concentrations:100 nM and 1000 nM (sheet 'Samples'); n = 1.
For another assay, the system named is PRKG1. The settings on record: read-out: apparent Kd; compound concentrations:100 nM and 1000 nM (sheet 'Samples'); n = 1.
The next assay concerns ROCK2. The conditions noted are these: read-out: apparent Kd; compound concentrations:100 nM and 1000 nM (sheet 'Samples'); n = 1.
The test system of another assay is RPS6KB1. The settings on record: read-out: apparent Kd; compound concentrations:100 nM and 1000 nM (sheet 'Samples'); n = 1.
In a further assay the test system is TTN. The conditions noted are these: read-out: apparent Kd; compound concentrations:100 nM and 1000 nM (sheet 'Samples'); n = 1.
The test system of the next assay is CDK10. The settings on record: read-out: apparent Kd; compound concentrations: 100 nM and 1000 nM (sheet 'Samples'), CATDS: 0.80077145880212897; n = 1.
The test system of a further assay is PRKAA2. The conditions noted are these: read-out: apparent Kd; compound concentrations: 100 nM and 1000 nM (sheet 'Samples'), CATDS: 0.26734267999924899; n = 1.
For another assay, the system named is CLK3. The settings on record: read-out: apparent Kd; compound concentrations: 100 nM and 1000 nM (sheet 'Samples'), CATDS: 0.34896481785662797; n = 1.
[1] abbreviates: compound concentrations:100 nM and 1000 nM (sheet 'Samples').

On to `N#Cc1c(NC(=O)c2cccc3ccccc23)sc2c1CCCC2` [GW620972X], for which the potency estimated from few doses in the assay on ADRBK1 (compound concentrations: 100 nM and 1000 nM (sheet 'Samples'), CATDS: 9.9298321917506205E-2) is 1.57 µM; in the assay on AKT1 it was 1.82 µM; in the assay on AKT2 (compound concentrations: 100 nM and 1000 nM (sheet 'Samples'), CATDS: 0.116273813691737) it was 1.17 µM; in the assay on AKT3 (compound concentrations: 100 nM and 1000 nM (sheet 'Samples'), CATDS: 9.8238280231453798E-2), 1.61 µM; in the assay on MAP2K1, 1.82 µM; with MAP2K2, 1.64 µM. Also, the potency estimated from few doses in the assay on MAP4K3 is 1.42 µM; in the assay on NQO1 (compound concentrations: 100 nM and 1000 nM (sheet 'Samples'), CATDS: 0.121643058614981), 1.08 µM; with RIOK2 (compound concentrations: 100 nM and 1000 nM (sheet 'Samples'), CATDS: 0.103588865131405) it was 1.44 µM; in the assay with TP53RK it was 2.27 µM.
Consider `CC(=O)c1c(C)c2cnc(Nc3ccc(N4CCNCC4)cn3)nc2n(C2CCCC2)c1=O` [PFE-PKIS_32], for which the potency estimated from few doses was 1.17 µM in the assay on ADRBK1 (setting [1]); 1.96 µM in the assay with AKT2 (setting [1]); 0.118 µM in the assay on CDK4; 0.0823 µM with CDK6 (setting [1]); 1.61 µM with PIP4K2C; 2.04 µM in the assay with RIOK2 (setting [1]).
As for `CCn1c(-c2nonc2N)nc2cnc(Oc3cccc(NC(=O)c4ccc(OCCN5CCOCC5)cc4)c3)cc21.Cl` [GSK269962B], the potency estimated from few doses in the assay with ADRBK1 (setting [1]) is 1.48 µM; with AKT2 (setting [1]) it was 2.18 µM; in the assay on AKT3 (setting [1]), 1.6 µM; in the assay on NQO1 (setting [1]), 0.175 µM; with PKN2 it was 1.85 µM; with PRKCI, 1.97 µM. The potency estimated from few doses in the assay with PRKG1 is 0.0703 µM; with ROCK2 it was 0.294 µM; in the assay with RPS6KB1 it was 0.719 µM; in the assay with TTN, 0.388 µM.
Take `CS(=O)(=O)Nc1ccc(-c2ccc3c(NC(=O)C4CC4)n[nH]c3c2)cc1` [SB-742865]: the potency estimated from few doses in the assay with ADRBK1 (compound concentrations: 100 nM and 1000 nM (sheet 'Samples'), CATDS: 0.24933386454831599) was 1.84 µM; with CDK10, 0.107 µM; with PRKAA2 it was 1.44 µM.
On to `COc1ccc(CNC(=O)NC2CCN(c3ccnc(Nc4ccc(OC)cc4)n3)C2)cc1` (stereo not shown) [GSK1379727A], for which the potency estimated from few doses was 1.27 µM with ADRBK1 (compound concentrations: 100 nM and 1000 nM (sheet 'Samples'), CATDS: 0.35126637263884503); 1.7 µM in the assay on CDK6 (compound concentrations: 100 nM and 1000 nM (sheet 'Samples'), CATDS: 0.30417888081932698); 1.28 µM in the assay on CLK3.
As for `Nc1n[nH]c2nnc(-c3ccccc3)cc12` [SB-517389], the potency estimated from few doses in the assay on ADRBK1 (setting [1]) was 1.38 µM; in the assay with CDK6 (setting [1]) it was 1.87 µM.
